Source: the supplement of paper PMC6555819

How the values were obtained:
Test in all cases: PBM binding z-score (relative to random genomic background probes); higher = stronger binding; sequences stand for … in GC…GCGATTGACAGCGTAGAATGAAGG
[1] = system: FXR:RXRa (NR concentration 270 nM, RXRa partner concentration 90 nM)
Outline: (§1)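 For binding z-scores, the reference was random background probes on custom Agilent 4×180K protein-binding microarrays. These arrays were incubated 1 h with ligand-free nuclear receptor dimers in PBS pH 7.4, 2% milk, 0.02% Triton X-100, 1 mM DTT, 0.2 mg/mL BSA and 0.4 mg/ml salmon testes DNA. Fluorescence was scanned after antibody detection of each partner (one per run) and regression-normalized.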

[2] = system: LXRa:RXRa (NR concentration 270 nM, RXRa partner concentration 90 nM)
Outline: as §1

[3] = system: LXRa homodimer (NR concentration 270 nM)
Outline: as §1

[4] = system: LXRb:RXRa (NR concentration 270 nM, RXRa partner concentration 90 nM)
Outline: as §1

[5] = system: LXRb homodimer (NR concentration 270 nM)
Outline: as §1

[6] = system: PPARa:RXRa (NR concentration 270 nM, RXRa partner concentration 90 nM)
Outline: as §1

[7] = system: PPARg:RXRa (NR concentration 180 nM, RXRa partner concentration 90 nM)
Outline: as §1

[8] = system: PPARg:RXRa 270nM:90nM, anti-RXR (NR concentration 270 nM, RXRa partner concentration 90 nM)
Outline: as §1

[9] = system: PPARg:RXRa 30nM:10nM, anti-RXR (NR concentration 30 nM, RXRa partner concentration 10 nM)
Outline: as §1

[10] = system: PPARg:RXRa 90nM:30nM, anti-RXR (NR concentration 90 nM, RXRa partner concentration 30 nM)
Outline: as §1

[11] = system: PPARg:RXRa DBDmut IVT, anti-RXR (DBD mutation: RXRa K156A/R161A, NR concentration 270 nM, RXRa partner concentration 90 nM)
Outline: as §1

[12] = system: PPARg:RXRa IVT, anti-PPARg (NR concentration 270 nM, RXRa partner concentration 90 nM)
Outline: as §1

[13] = system: PPARg DBDmut:RXRa IVT, anti-PPARg (DBD mutation: PPARg1 K132A/R137A, NR concentration 270 nM, RXRa partner concentration 90 nM)
Outline: as §1

[14] = system: PPARg DBDmut IVT, anti-PPARg (DBD mutation: PPARg1 K132A/R137A, NR concentration 270 nM)
Outline: as §1

[15] = system: PPARg homodimer (NR concentration 180 nM)
Outline: as §1

[16] = system: PXR:RXRa (NR concentration 270 nM, RXRa partner concentration 90 nM)
Outline: as §1

[17] = system: PXR homodimer (NR concentration 270 nM)
Outline: as §1

[18] = system: RARa:RXR (NR concentration 270 nM, RXRa partner concentration 90 nM)
Outline: as §1

[19] = system: RARa homodimer (NR concentration 270 nM)
Outline: as §1

[20] = system: RARb:RXRa (NR concentration 270 nM, RXRa partner concentration 90 nM)
Outline: as §1

Sequence	PBM binding z-score [1]	PBM binding z-score [2]	PBM binding z-score [3]	PBM binding z-score [4]	PBM binding z-score [5]	PBM binding z-score [6]	PBM binding z-score [7]	PBM binding z-score [8]	PBM binding z-score [9]	PBM binding z-score [10]	PBM binding z-score [11]	PBM binding z-score [12]	PBM binding z-score [13]	PBM binding z-score [14]	PBM binding z-score [15]	PBM binding z-score [16]	PBM binding z-score [17]	PBM binding z-score [18]	PBM binding z-score [19]	PBM binding z-score [20]
ATCGAGAGGTCGAGGTGAGTATAGAGAAAGGGAA	2.84	2.37	-0.153	1.78	-0.102	3.68	2.19	2.16	0.414	1.15	-0.102	1.75	0.955	0.168	0.817	1.9	-0.0163	2.63	-0.363	3.14
CCTACTGGGCAAAAGGTCATTGATTCCAATGCTC	4.38	5.09	3.89	4.36	0.466	5.57	10.4	9.29	9.17	9.67	2.57	5.1	-0.086	-0.781	3.07	4.91	1.5	5.73	1.77	4.35
GCAGACAGGTAAAACGCAGGTAACTCAGGGTGGC	-0.253	-0.37	-0.412	-0.448	-0.917	-0.183	0.515	-0.433	-0.834	-0.835	-0.691	-0.804	-1.23	-0.839	-0.847	-0.561	-0.484	-0.286	-0.674	-0.486
TCTTGTAGATCAACAGGAGGTAAAGAAAGATCGA	-0.194	-0.0725	-0.569	-0.104	-0.41	0.461	0.106	1.19	2.4	1.96	1.4	0.479	0.613	0.824	-0.233	0.0383	-0.784	-0.044	-0.132	-0.124
GCTGCTGGGTCAGGTTGGTCAGCTAACGGGTACG	0.641	0.222	-0.341	0.236	-0.403	1.32	0.104	0.429	-0.561	0.0436	1.8	1.47	-0.97	-0.347	0.551	0.0327	-0.0848	0.539	-0.315	2.84
TGTCAAAGTTCGAAGGTAACGTAAGTATCCACAC	1.54	1.56	0.166	1.27	-0.175	2.58	4.57	5	2.28	4.19	-0.516	2.26	1.29	0.86	0.387	1.64	0.292	2.13	0.23	2.34
TCATATAGTTAAAAGGTGAAAGTCGGTGTGGTAA	1.74	1.98	0.272	1.98	0.21	3.42	3.17	5.23	5.04	5.39	3.12	2.36	1.13	0.7	2.01	1.38	0.951	2.72	2.03	2.02
TCTTGTAAATCAATAGAGGTTAAGAAAGTGCGCT	0.793	3.32	0.658	1.86	0.26	1.86	0.0624	1.82	3.77	2.44	2.07	0.72	0.946	0.876	0.652	2.65	0.467	1.72	0.812	1.13
AGAATGAGGTTATAAAGATCAGGGAATTGCGGTC	1.45	1.31	0.315	1.17	0.00236	2.65	1.58	2	0.752	1.52	2.13	2.04	0.947	0.696	1.14	1.2	0.572	1.58	0.211	1.32
CGAACGAGGGCATGAGTTGATCGCAAATGCCGAT	0.394	0.374	-0.273	0.109	-0.729	1.45	1.22	1.32	0.129	0.937	2.91	2.12	0.532	-0.694	-0.0725	0.503	-0.144	0.222	-0.96	1.86
TCTCGGAGGACACGTAAGGTCAGAGCTCGACATC	2.43	3.03	1.46	2.1	-0.238	2.29	0.563	1.42	1.78	1.58	1.32	0.521	0.00634	-0.877	1.75	3.15	0.734	3.13	0.0447	3.41
CCTCGCAGGCCAATCTGGGTCACTCAAGGCTTGA	0.68	1.48	-0.253	0.914	-0.638	3	1.74	2.28	-0.176	1.3	3.89	4.74	-0.647	-1.36	0.567	1.21	-0.402	1.75	-0.288	1.67
CGAACTACGTCAGAACAGGACAGTGAAGGATGAT	-0.457	-0.582	-0.294	-1.05	-0.438	-0.716	0.632	-0.752	-0.147	-0.37	-0.549	-0.508	0.627	0.733	0.0908	-0.524	-0.0465	-0.592	-0.0605	-0.283
GCGACTGGTGCATCAGCAGGTTACCATAACTTAA	-0.753	-0.531	-0.541	-0.267	-1.02	-0.237	-0.0578	-0.215	-0.641	-0.986	-0.556	-0.572	-1.07	-0.356	-0.496	-0.248	-0.653	-0.046	-1.22	-0.228
TGAATGAGGTTAAAGATCTGGGAACGTGGCGTCG	2.5	2.16	-0.214	1.46	0.347	3.54	2.7	3.6	1.69	2.98	2.25	2.86	1.17	-0.223	0.811	1.19	-0.0436	1.8	-0.239	1.93
ATCTCTAGGTAAGACTCAGTTCAGTGGAGAACGC	0.367	0.505	0.914	0.328	0.692	0.228	0.00731	0.28	0.129	0.315	1.76	1.05	0.655	0.595	1.2	1.32	1.24	0.355	0.601	0.727
AGAATGAGGTTAAGATCAGTGAAACAGAATACAT	2.32	3.08	0.0147	1.91	-0.196	3.6	2.38	2.25	1.23	1.78	2.35	2.8	1.66	0.567	0.498	1	-0.347	1.84	-0.219	1.74
TTACCCAGGTGAGCTGAGGTCGTTGATCCAACTC	1.83	0.726	-0.313	0.515	-1.12	1.35	0.177	0.382	-0.172	0.184	0.846	1.89	-1.04	-0.726	0.267	4.2	0.439	1.55	-1.01	1.1
AGTCAAAGTTCATCTAGGTAACTTAAGATATGCT	6.76	6.19	5.17	3.8	1.81	4.6	6.6	6.26	2.93	5.64	1.01	3.43	1.87	1.38	4.01	5.28	7.67	3.91	1.85	4.6
ATCGAAAGGTAGAGGTGAGTATAGAGAAAGGGAA	0.781	0.589	0.209	0.313	0.482	0.942	1	0.958	0.813	0.82	-0.16	0.688	0.622	0.766	0.946	0.265	0.595	0.402	0.765	1.28
TCAGACAGGTGAAGGTAACGCAGGTACGCAGTCG	0.226	0.481	-0.607	0.397	-0.402	1.16	0.779	1.98	3.58	2.71	2.13	1.24	0.76	0.126	-0.401	0.411	-0.161	0.66	0.254	1.16
CATACTAGGTCACAGAGGTCAAAGTCCGTGCGTA	6.69	6.83	7.84	6.16	2.94	6.09	8.98	7.72	5.14	7.44	7.7	8.21	1.7	0.913	4.99	6.49	11.3	6.62	2.6	5.27
TATCCAGGGTCAAAGGCCAGAGTACGAATGTCGA	7.03	5.91	2.02	5.03	2.02	6.22	7.96	7.53	5.26	6.94	2.23	4.91	0.174	1.96	2.06	4.77	0.563	6.33	1.05	4.55
AGTCAAAGTTCATCTAGCTAACGTAAGATATGCT	6.22	5.88	4.89	3.8	1.73	4.45	6.14	6.05	3.68	5.44	0.278	2.41	1.28	0.69	2.37	4.83	4.89	3.89	1.29	4.79
CAAACTAGGTCACGAAAGGTCAATGTCGAATGAC	7.08	7.86	6.57	7.03	1.87	6.73	10.3	8.29	6.83	8.33	8.46	9.35	5.05	3.62	4.79	6.78	1.92	7.1	1.91	5.86
TGATATAGGTAAAGGTGAAAGTCGAACGATATGA	1.07	1.26	0.291	1.47	0.036	3.47	5.08	5.2	3.64	5.25	4.83	5.52	1.32	0.962	2.3	0.991	0.297	1.93	1.63	1.8
AGTCAAAGTTCACTAAGTAACGTAAGATTCAGCT	4.76	4.94	3.18	3.15	1.11	3.95	5.72	5.28	2.69	4.76	0.606	2.21	1.04	1.31	1.66	3.63	2.31	2.77	1.23	4.8
GCGAATGGGGCAAAGCAGGTTACCATAAGGTTGG	0.135	0.262	-0.483	0.474	-0.239	1.31	0.647	0.187	-0.478	-0.292	1.67	1.37	-0.887	-1.21	0.664	0.467	-0.414	0.571	-0.509	1.1
CGTCCAAGGTCCTAGGAGGTCAGTGAAGACAGAT	1.97	1.66	0.256	1.71	-0.518	2.44	0.157	0.654	-0.57	0.21	-0.235	0.579	-1.17	-1.02	1.48	3.01	0.587	2.87	0.328	2.42
